# Source: PubChem BioAssay AID1578 (Sanford-Burnham Center for Chemical Genomics, 2009)
# Out of some 290,000 compounds screened, about 3,000 (1%) were called active. The full list was thinned out, with actives kept by preference. Values without a mark were called inactive. Cut-off read from the data, not from the text of the source: active = inhibition mostly above about 36% (no sharp cut-off); inactive = mostly below about 34%.
# Experiment: NOD1 signaling inhibitors, primary screen, cell-based, luminescence, uHTS (AID 1578);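 note: HEK-293T reporter cells stimulated with the NOD1 agonist gamma-tri-DAP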
# Details: NOD1-driven NF-kB luciferase reporter cells, at 4 µM, stronger effect = higher value
row,SMILES,inhibition
1,COc1ccccc1NS(=O)(=O)c1ccc2c(c1)NC(=O)C(C)S2 (stereo not drawn),49.3%
2,Cc1ccc(S(=O)(=O)N2CCN(c3ccc([N+](=O)[O-])cn3)CC2)cc1,-9.1%
3,Cc1nnc2n(c1=O)C(CS(=O)(=O)c1ccccc1)CS2 (stereo not drawn),9.4%
4,C(=N\n1cnnc1)/c1cccc2ccccc12,7.2%
5,COc1ccc(OC)c(NC(=O)COC(=O)/C=C/c2c(C)nn(C3CCS(=O)(=O)C3)c2Cl)c1 (stereo not drawn),-5%
6,CC(C)Cc1nc(N2CCN(C(=O)c3ccco3)CC2)c(C#N)c2c1CCC2,-0.7%
7,CN(C)Cc1ccc(F)cc1Sc1ccc(Cl)cc1Cl,-13.9%
8,CN(Cc1ccccc1)C(=O)CCC(=O)N(C)Cc1ccccc1,-41.2%
9,O=C(CN(C(=O)c1ccccc1Cl)N1C(=O)C2C3C=CC(C3)C2C1=O)c1cccs1 (stereo not drawn),-17%
10,CCOc1ccc(-c2c(C)sc3nc[nH]c(=O)c23)cc1,-20.6%
11,COc1cccc(NC(=O)Nc2cccn(Cc3ccccc3)c2=O)c1,-11%
12,CCOc1ccc(NC(c2ccccc2)P(=O)(OC)OC)cc1 (stereo not drawn),73.2% (active)
13,CCCNS(=O)(=O)c1ccc(CCC(=O)Nc2cc(Cl)ccc2Oc2ccccc2)cc1,79.1% (active)
14,COc1ccc(C(=O)NCCNc2ccccc2[N+](=O)[O-])cc1,-34%
15,CCOc1ccc(/C=N/N2C(=O)C(CC(=O)Nc3ccc(F)cc3F)SC2=NC)cc1OC (stereo not drawn),-23%
16,CCCCCCCN1C=CC(=O)CC1,2%
17,COC(=O)COc1ccc2c(-c3ccc(OC)cc3)cc(=O)oc2c1,1.6%
18,O=C(CCc1ccccc1)c1ccc2c(c1)OCCCO2,-67.4%
19,CC(=O)c1c(C)nc(-c2ccccc2)nc1NC(=O)C(C)C,-18%
20,CCn1cc([N+](=O)[O-])c(C(=O)N2N=C(c3ccc4ccccc4c3)CC2c2ccccc2O)n1 (stereo not drawn),-40.2%
21,CC1=NN(c2nc(-c3ccc(Cl)cc3)cs2)C(=O)C1,46.6%
22,COc1ccc(/C=N/Nc2nncc3ccccc23)cc1,0.2%
23,COc1ccccc1Oc1nc(-c2ccccc2)cc(C)c1S(C)(=O)=O,-16.2%
24,CCSC1=C(C#N)C(c2ccccc2Cl)C(C(=O)c2cccs2)C(O)(C(F)(F)F)N1 (stereo not drawn),64.5% (active)

row,SMILES,inhibition
1,Cc1cccc(NC(=S)Nc2ccccn2)c1,-0.2%
2,O=C(Cc1c(O)c2ccccc2oc1=O)c1ccc(C(F)(F)F)cc1,-10.7%
3,O=C(CCNS(=O)(=O)/C=C/c1ccccc1)NCCc1c[nH]c2ccccc12,-0.1%
4,CC(C)CCNC(=O)c1ccc2c(SCC(=O)O)c3c(nc2c1)CCC3,0.8%
5,COc1ccc(S(=O)(=O)Cc2ccc(C(=O)NCc3ccc(C)cc3)o2)cc1,-23.8%
6,Cc1ccccc1OCC(=O)Nc1cccc(C(=O)O)c1,92% (active)
7,NC(=O)Nc1ccc(C(=O)OCC(=O)N(Cc2ccccc2)C2CCS(=O)(=O)C2)cc1 (stereo not drawn),-20.7%
8,CCOC(=O)c1nc2nc(C)cc(=O)n2[nH]1,-8.6%
9,COc1ccc(S(=O)(=O)NCCc2c(C)nn(C)c2Oc2ccccc2)cc1,-4.8%
10,Cc1ccc(-n2cc(-c3ccccc3)c3c(N4CCOCC4)ncnc32)cc1,20.2%
11,CC(=O)N[C@@H](C)c1nc2ccccc2n1CCCN1CCN(c2nc(-c3ccc(C)cc3)cs2)CC1,-3.9%
12,O=c1c2sc(-c3ccccc3)cc2nc2n1CCC2,-26.3%
13,Cc1onc(-c2ccccc2Cl)c1C(=O)N/N=C(\N)COc1ccc(Cl)cc1,8.6%
14,CC1CC(NC(=O)c2ncn[nH]2)CC(C)(C)C1 (stereo not drawn),84.5% (active)
15,O=C(NC1CCCC1)c1ncn[nH]1,-17.9%
16,COc1ccc(CC(=O)NNC(=O)COc2ccc3ccccc3c2)cc1,-32%
17,COCCOC(=O)C1=C(C)NC(=S)NC1/C=C/c1ccccc1 (stereo not drawn),-9.4%
18,COc1cc(NC(=O)c2ccccc2)c(OC)cc1Cl,-16.7%
19,CC(=O)OC1CCC(OC(C)=O)c2c1n([O-])c(C)c(C)[n+]2=O (stereo not drawn),79.5% (active)
20,Cc1nn(-c2nc3ccccc3[nH]2)c(N)c1-c1ccccc1,-44.1%
21,COc1ccc2[nH]c(=O)c(CN(Cc3cccnc3)C(=S)NCC3CCCO3)cc2c1 (stereo not drawn),-30.3%
22,O=C(Nc1ccc(Nc2ccccc2)cc1)C(Cl)Cl,-5.4%
23,O=C(c1ccc(Br)cc1)C1CCc2occc2C1=O (stereo not drawn),-29.8%
24,O=C(Nc1ccc(OC(F)F)c(Cl)c1)Nc1ccc2c(c1)OCO2,-34.5%
